High-throughput results (PubChem BioAssay)
In the library only some 18% were active in any assay of this set; here they are far more common.
HepG2 tox – kills HepG2 cells in TGF-b inhibitor counter-screen | HepG2 CAGA-GFP viability, ATP luminescence, 18 h | Potency, µM (highest dose often 46.1 µM), inactives show at the top dose activity change, negative = cytotoxicity, actives largely listed as cytotoxic | 410,000 compounds, 0.76% hits | AID 588856; note: potency is the fitted concentration of half-maximal effect
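CellTiter-Glo luminescence gave cytotoxicity after 18 hours at 37 degrees C. The cells were HepG2 CAGA-GFP in 1% FBS DMEM, stimulated with 500 pg/mL TGF-beta after compound addition. %Activity was normalised to no-cell wells (complete cell-killing) and DMSO (no toxicity), and curves were fitted and classified.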
TGFb SMAD3 inh – inhibitors of TGF-b signaling. HepG2 CAGA-GFP TGF-b/SMAD3 reporter, GFP fluorescence, 18 h; TGF-beta stimulated, 500 pg/mL final. Potency, µM (doses to about 46.1 µM), inactives show at the highest dose activity, negative = inhibition, most hits filed as inhibitors. 410,000 compounds, 1.2% hits. AID 588855; note: potency is the fitted concentration of half-maximal effect; % is set by controls: 0 for no effect and ±100 for the full control effect; nearly all actives have a fitted effect of over 65% in size
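Read-out: total well GFP (ex488/em500-530) summed from mean per-cell fluorescence. Cells: HEPG2 CAGA-GFP, 1% FBS DMEM, 18 h at 37 degrees C with 500 pg/mL final TGF-beta. Unstimulated wells served as the full-inhibition control; stimulated DMSO wells = 0%.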
IL-1B inflam inh – blocks inflammasome-driven IL-1 beta release | 360,000 compounds, 4.7% hits | AID 743279 | activity change, % at 57.5 µM | THP-1 LPS/ATP IL-1B secretion, AlphaLISA, 16 h; hits give low values; in the data active = activity change below about -50%; inconclusive = mostly about -30% to -49%; note: % is set by controls: 0 for no effect and ±100 for the full control effect
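THP-1 cells pretreated 1 hr with compounds (up to 57.5 uM final), then stimulated with LPS (250 ng/mL final) plus ATP (1.25 mM final); secreted IL-1B measured by AlphaLISA after 16 hr, decreased signal indicating inhibition.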
DT40 TDP1 CPT – DT40-hTDP1 cell growth loss with CPT; chicken DT40 Tdp1-/-;hTDP1 cells + 20 nM CPT, ATP luminescence, 48 h; AID 686979; 420,000 compounds, 12% hits; Potency, µM (titrated, usually from 46.2 µM), for the others: at the top dose activity change, negative = growth inhibition, most hits filed as inhibitors; note: potency is the fitted concentration of half-maximal effect; % is set by controls: 0 for no effect and ±100 for the full control effect; nearly all actives have a fitted effect of over 55% in size
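Cell growth measured by CellTiter-Glo luminescence after a minimum 48 h, 37 C compound exposure with 20 nM CPT in Tdp1-knockout DT40 cells stably expressing hTDP1, seeded 400/well; qHTS titration format.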
TDP1 cell noCPT – qHTS for Inhibitors of human tyrosyl-DNA phosphodiesterase 1 (TDP1): qHTS in cells in absence of CPT. DT40 Tdp1-/- hTDP1 cells, no CPT, ATP luminescence, 48 h. Potency, µM (series often up to 46.2 µM), for the others: at the top dose activity change, negative = growth inhibition, usual class: inhibitors. 420,000 compounds, 15% hits; note: potency is the fitted concentration of half-maximal effect; % is set by controls: 0 for no effect and ±100 for the full control effect; nearly all actives have a fitted effect of over 55% in size
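Cells were dispensed at 400 per well, compounds added by pin tool, plates incubated ≥48 hr at 37 °C, then CellTiter-Glo added for 30 min at room temperature before luminescence reading. Line: DT40 Tdp1-/- complemented with hTDP1; camptothecin omitted.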
TDP1 block – inhibitors of human tyrosyl-DNA phosphodiesterase TDP1 | Q9NUW8 | 350,000 compounds, 0.28% hits | Potency, µM (titrated, usually from 130 µM), without a hit: at the top dose activity change, negative = inhibition, usual class: inhibitors | recombinant TDP1, AlphaScreen DNA substrate cleavage | AID 485290; note: potency is the fitted concentration of half-maximal effect; % is set by controls: 0 for no effect and ±100 for the full control effect; nearly all actives have a fitted effect of over 40% in size
Target sequence (Q9NUW8 whole entry, looked up): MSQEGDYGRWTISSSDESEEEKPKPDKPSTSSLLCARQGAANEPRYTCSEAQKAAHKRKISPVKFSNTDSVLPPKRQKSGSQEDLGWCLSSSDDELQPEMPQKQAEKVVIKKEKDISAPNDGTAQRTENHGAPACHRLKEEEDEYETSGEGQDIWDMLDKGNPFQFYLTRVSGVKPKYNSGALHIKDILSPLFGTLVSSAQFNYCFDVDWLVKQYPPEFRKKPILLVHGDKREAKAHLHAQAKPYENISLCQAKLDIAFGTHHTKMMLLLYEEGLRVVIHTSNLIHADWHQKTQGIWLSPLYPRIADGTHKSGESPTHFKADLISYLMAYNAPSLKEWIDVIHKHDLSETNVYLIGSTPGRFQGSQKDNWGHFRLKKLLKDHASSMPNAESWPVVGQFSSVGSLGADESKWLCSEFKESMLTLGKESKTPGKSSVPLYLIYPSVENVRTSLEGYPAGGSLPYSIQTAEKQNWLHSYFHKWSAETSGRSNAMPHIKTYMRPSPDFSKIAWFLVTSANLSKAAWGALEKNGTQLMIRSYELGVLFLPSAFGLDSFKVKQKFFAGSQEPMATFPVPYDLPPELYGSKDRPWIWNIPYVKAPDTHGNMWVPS
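Compounds were preincubated with Tdp1 (1 nM final) for 15 min at room temperature before substrate (15 nM final) started a 5 min reaction; beads (10 ug/ml final) were then added for 10 min before AlphaScreen detection.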
The depositor's hits bear a star; ? = inconclusive; . = not tested or not shown. Unless noted, calls come from the whole dose curve; as a rule, active = well fitted curve in the direction sought with a large enough effect; inconclusive = small, poorly fitted or top-dose-only effect, or another doubt; inactive = no such curve, though single readings can be large; an effect the other way counts as inactive or inconclusive.

SMILES	HepG2 tox	TGFb SMAD3 inh	IL-1B inflam inh	DT40 TDP1 CPT	TDP1 cell noCPT	TDP1 block
O=C(NCCc1ccc(Cl)cc1)C(=O)NCC(c1ccco1)S(=O)(=O)c1ccc(Cl)cc1 (configuration not stated)	1.4%	1.4%	.	16.4µM*	13µM*	5.2%
Cc1cccnc1C(NC(=O)C1CCN(CCCOc2ccccc2)CC1)c1ccc(F)cc1 (configuration not stated)	-6.7%	16.8%	-16.9	?	?	.
O=c1c2cc(Cl)ccc2nc(-c2ccc(Cl)c(Cl)c2)n1O	-28.3%	?	15.3	5.17µM*	5.17µM*	.
O=S1(=O)CC(N2CCN(Cc3ccccc3F)CC2)CN1Cc1cn(Cc2ccc(F)cc2)nn1 (configuration not stated)	.	.	-15.9	-16.0%	?	.
COc1ccc(N2C(=O)CC(N3CCN(c4ccccc4)CC3)C2=O)cc1 (configuration not stated)	17.0%	14.7%	30.6	-7.1%	19.3%	.
CCn1c(SCC(=O)c2ccccc2)nnc1-c1cccc(Cl)c1	-14.0%	?	.	?	?	-8.4%
CCCS(=O)(=O)c1nc(S(=O)(=O)c2ccc(C)cc2)c(NCC(C)C)s1	12.8%	-0.6%	.	?	20.6µM*	7.6%
COC(=O)c1c(C(=O)OC)c(-c2ccc(C)cc2)n2c1CS(=O)(=O)C2	10.3%	16.5%	15.4	-25.6%	?	7.0%
N#Cc1nc(COc2ccc(-c3ccccc3)cc2)oc1N1CCC(C(N)=O)CC1	-55.1%	-22.7%	.	12.6µM*	17.8µM*	3.6%
CN1C(=O)[C@@H]2[C@H](C1=O)[C@@H]1C(=O)Nc3ccccc3C(=O)N1[C@@H]2c1ccc(Br)cc1	7.3%	12.2%	17.6	-15.6%	-16.1%	-1.3%
CCOC(=O)C1CCN(c2ncnc3c2cnn3-c2ccc(OC)cc2)CC1	-17.7%	21.4%	17.5	-14.8%	-29.6%	-11.6%
CCc1ccc(Cn2c(CNS(=O)(=O)c3ccc(C)c(C)c3)nc3cccnc32)cc1	-21.3%	?	.	?	?	6.6%
Cc1cc(C)c2nc(-c3ccccn3)cc(C(=O)Nc3ccc(S(=O)(=O)Nc4cc(C)on4)cc3)c2c1	-27.3%	?	30.8	?	-48.5%	1.9%
Cc1onc(-c2ccccc2)c1-c1ccnn1C(=O)NC(C)C	1.4%	?	-60.3*	-21.5%	?	-1.2%
COc1ccccc1NC(=O)CSc1nc2ccccc2c(=O)n1C	-16.2%	-11.3%	16.9	14.6µM*	9.2µM*	.
Cc1ccc(C(=O)CSc2ncnc3sc4c(c23)CCCC4)cc1	1.4%	3.9%	-5.1	?	20.6µM*	-1.9%
CCOC(=O)c1sc(NC(=O)c2ccc3nc[nH]c3c2)nc1C	-10.4%	0.9%	-9.4	?	8.2µM*	.
O=S(=O)(c1cnc(Cl)c(Cl)c1)N1CCc2ccccc21	-26.9%	?	-64.6*	?	16.4µM*	5.5%
CC[C@H]1c2[nH]c3ccc(C(C)C)cc3c2[C@@H]2CCN3C(=O)CCC[C@H]1[C@H]23	-22.8%	?	-13.0	10µM*	10µM*	.
O=C(Cn1c(=O)n(-c2ccccc2)c(=O)c2sc3ccccc3c21)N1CCCC1	-7.8%	3.8%	.	-23.6%	-12.2%	3.8%
Cc1ccc(S(=O)(=O)N(CC(=O)NCCSCc2ccco2)c2cc(C)ccc2C)cc1	-17.6%	2.7%	-23.9	15.8µM*	?	.
COc1ccc(NC(=O)COCc2cc(-c3cccs3)on2)cc1	4.9%	-4.0%	.	?	?	-5.7%
Cc1cc(=O)c2cc(Cl)ccc2[nH]1	-0.6%	0.5%	11.5	5.17µM*	5.17µM*	-2.5%
